Test [1] in a line: ATG_E_Box_CIS: Attagene CIS-FACTORIAL HepG2 Assay for human Enhancer Box (E-box) (AID 2282936). Conditions: HepG2 E-box cis-reporter transcription, actives raise or lower the signal. Put shortly: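 Multiplexed CIS reporter system in transiently transfected HepG2 cells measures native transcription factor activity. Reporter RNA after 24 h exposure is profiled by RT-PCR-capillary electrophoresis.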

Test [2] is described as follows: ATG_M_61_CIS: Attagene CIS-FACTORIAL HepG2 Assay for M61 Transcription Factor (Internal Marker) (AID 2282937). To be noted: HepG2 Attagene CIS-FACTORIAL M61 internal marker reporter; actives raise or lower the signal. Put shortly: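 Human liver HepG2, transient MRTU transfection (cis promoter elements), 24 h compound. Total RNA → oligo(dT) RT → PCR → FAM label → HpaI → CE. Internal background marker; bidirectional fitting, DMSO = baseline.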

Test [3] is described as follows: ATG_EGR_CIS: Attagene CIS-FACTORIAL HepG2 Assay for human Early Growth Response 1 (EGR1) (AID 2282938). To be noted: HepG2 Attagene CIS-FACTORIAL EGR reporter mRNA; actives raise or lower the signal. Put shortly:
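Transient transfection of human HepG2 with multiple cis-regulated reporter units, chemical exposure 24 h, total RNA isolated. Reverse transcription, PCR, fluorescent labelling and capillary electrophoresis quantify reporter transcripts; activity fitted bidirectionally against DMSO.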

The nature of test [4]: ATG_M_19_CIS: Attagene CIS-FACTORIAL HepG2 Assay for M19 Transcription Factor (Internal Marker) (AID 2282939). Conditions: HepG2 Attagene CIS-FACTORIAL M19 internal marker reporter; actives raise or lower the signal. Put shortly:
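Following a 24 h exposure, RNA from transfected HepG2 cells was reverse-transcribed, PCR-amplified with reporter-specific primers, end-labelled with 6-FAM and HpaI-digested before capillary separation. Values represent gain or loss versus DMSO.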

A short description of test [5]: ATG_ERE_CIS: Attagene CIS-FACTORIAL HepG2 Assay for Estrogen Response Element (ERE) (AID 2282940). Conditions: HepG2 ERE cis-reporter, Attagene RNA transcript; actives raise or lower the signal. Put shortly:
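HepG2, transient cis-reporter units, 24 h exposure. RNA isolated, oligo(dT) RT, reporter-specific PCR, FAM extension, HpaI cut, CE detection. Gain/loss-of-signal vs DMSO.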

Test [6] can be described thus: ATG_Ets_CIS: Attagene CIS-FACTORIAL HepG2 Assay for human Erythroblast Transformation Specific (ETS) (AID 2282941). To be noted: HepG2 ETS cis-reporter transcription, actives raise or lower the signal. Put shortly: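 After transient cis-reporter transfection, HepG2 cells receive test chemical for 24 h. Reporter mRNA levels, measured by RT-PCR and capillary electrophoresis fluorescence, are analysed bidirectionally relative to the DMSO baseline.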

The target of test [7] is Hepatocyte nuclear factor 3-beta (Homo sapiens) (UniProt Q9Y261). The test is described as follows: ATG_FoxA2_CIS: Attagene CIS-FACTORIAL HepG2 Assay for human Forkhead box A2 (FOXA2) (AID 2282942). Conditions: HepG2 cis-reporter transcription factor activity, 24 h; actives raise or lower the signal. Put shortly:
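Transient MRTU transfection of HepG2 liver cells; 24 h treatment; total RNA → oligo(dT) RT → PCR → FAM primer extension → HpaI cut → CE. Bidirectional fit vs DMSO.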

Test [8] in a line: ATG_FoxO_CIS: Attagene CIS-FACTORIAL HepG2 Assay for human Forkhead box O (FoxO) (AID 2282943). To be noted: HepG2 Attagene cis-reporter, FoxO element, mRNA; actives raise or lower the signal. Put shortly: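 Values reflect reporter mRNA induction or loss in HepG2 cells 24 h post-dosing, fitted bidirectionally with DMSO as negative control and baseline. Detection used RT-PCR and fluorescence capillary electrophoresis.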

A short description of test [9]: ATG_GLI_CIS: Attagene CIS-FACTORIAL HepG2 Assay for human Zinc Finger Protein GLI1 (AID 2282945). Conditions: HepG2, Attagene cis-factorial reporter mRNA, GLI element; actives raise or lower the signal. Put shortly:
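HepG2 cells transiently transfected with cis-promoter multiplexed reporter units report endogenous transcription factor activity. After 24 h chemical exposure, reporter mRNA was quantified by RT-PCR, 6-FAM labelling, HpaI digestion and capillary electrophoresis, with bidirectional fitting against DMSO.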

Test [10] addresses Bile acid receptor (Homo sapiens) (UniProt Q96RI1). The test is described as follows: ATG_IR1_CIS: Attagene CIS-FACTORIAL HepG2 Assay for human Nuclear Receptor Subfamily 1 Group H Member 4 (NR1H4), IR1 submotif (AID 2282946). Conditions: IR1 reporter transcription, actives raise or lower the signal. Put shortly:
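Transient MRTU transfection, HepG2; 24 h dosing; RNA → RT-PCR → 6-FAM primer extension → HpaI digest → capillary electrophoresis fluorescence. Gain/loss of signal fitted relative to DMSO.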

Test [11] in a line: ATG_GRE_CIS: Attagene CIS-FACTORIAL HepG2 Assay for human Glucocorticoid Response Elements (GRE) (AID 2282947). Conditions: HepG2 GRE cis-reporter, Attagene multiplex mRNA; actives raise or lower the signal. Put shortly:
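Following 24 h chemical exposure of transiently transfected HepG2 cells, total RNA was reverse-transcribed and reporter cDNA amplified, fluorescently labelled and sized by capillary electrophoresis. Signal gain or loss was fitted relative to DMSO vehicle.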

The nature of test [12]: ATG_ISRE_CIS: Attagene CIS-FACTORIAL HepG2 Assay for human Interferon Regulatory Factor 1 (IRF1) binding to an Interferon-Stimulated Response Element (ISRE) (AID 2282948). To be noted: HepG2 ISRE cis-reporter (Attagene), mRNA transcription readout; actives raise or lower the signal. Put shortly:
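Quantitation relies on labelled RT-PCR fragments separated by capillary electrophoresis. Human HepG2 cells bearing cis-promoter reporter constructs were treated 24 h; DMSO served as baseline for bidirectional fitting.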

The nature of test [13]: ATG_M_32_CIS: Attagene CIS-FACTORIAL HepG2 Assay for M32 Transcription Factor (Internal Marker) (AID 2282949).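 Also: background control marker of the multiplexed CIS panel rather than a real target.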 To be noted: HepG2 Attagene cis-factorial M32 reporter, mRNA; actives raise or lower the signal. Put shortly:
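Fluorescent capillary electrophoresis peaks of HpaI-digested, FAM-labelled RT-PCR reporter products give the signal. Source: transiently transfected human liver HepG2 cells, 24 h after chemical dosing; bidirectional fitting against DMSO.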

Test [14] in a line: ATG_M_06_CIS: Attagene CIS-FACTORIAL HepG2 Assay for M06 Transcription Factor (Internal Marker) (AID 2282950). Conditions: HepG2 Attagene CIS-FACTORIAL M06 internal marker reporter; actives raise or lower the signal. Put shortly:
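Fluorescence-labelled RT-PCR products from cis-promoter reporter units, cut with HpaI and resolved by capillary electrophoresis, give the signal. Cells are human HepG2, dosed for 24 h. Serves as background control, fitted relative to DMSO.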

Test [15] addresses Hypoxia-inducible factor 1-alpha (Homo sapiens) (UniProt Q16665). The test is described as follows: ATG_HIF1a_CIS: Attagene CIS-FACTORIAL HepG2 Assay for human Hypoxia Inducible Factor 1 (HIF1A) (AID 2282951). Conditions: HepG2 Attagene cis-factorial HIF1a reporter transcription; actives raise or lower the signal. Put shortly: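 Transient MRTU transfection of human HepG2 liver cells, 24 h compound treatment, then total RNA isolation, oligo(dT) reverse transcription, PCR amplification, fluorescent labelling and capillary electrophoresis of reporter fragments. Gain or loss relative to DMSO.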

Test [16] has as its target Hepatocyte nuclear factor 6 (Homo sapiens) (UniProt Q9UBC0). Put plainly: ATG_HNF6_CIS: Attagene CIS-FACTORIAL HepG2 Assay for human Hepatocyte Nuclear Factor 6 (HNF6) (AID 2282952). To be noted: HepG2 Attagene cis-factorial HNF6 reporter transcription; actives raise or lower the signal. Put shortly:
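HepG2, transient MRTU transfection (cis promoters); 24 h chemical exposure; total RNA → oligo(dT) RT → PCR → 6-FAM labelling → HpaI cut → CE; bidirectional fit vs DMSO.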

The target of test [17] is Heat shock factor protein 1 (Homo sapiens) (UniProt Q00613). Put plainly: ATG_HSE_CIS: Attagene CIS-FACTORIAL HepG2 Assay for human Heat Shock Transcription Factor 1 (HSE) (AID 2282953). To be noted: HepG2 HSE cis-reporter, Attagene RNA transcription; actives raise or lower the signal. Put shortly:
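After a 24 h incubation with test chemical, transfected HepG2 cells were harvested for RNA; reporter transcripts were measured by RT-PCR and capillary electrophoresis. Values reflect gain or loss of signal relative to DMSO.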

Test [18] can be described thus: ATG_MRE_CIS: Attagene CIS-FACTORIAL HepG2 Assay for human Metal Responsive Element (MRE) (AID 2282954). Conditions: HepG2 MRE cis-reporter transcription, Attagene multiplex; actives raise or lower the signal. Put shortly: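 Step one: transfect HepG2 with cis-regulated reporter units. Step two: dose 24 h. Step three: isolate RNA, RT-PCR, 6-FAM label, HpaI digest, capillary electrophoresis. Fit bidirectionally to DMSO.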

Test [19] can be described thus: ATG_PBREM_CIS: Attagene CIS-FACTORIAL HepG2 Assay for human Phenobarbital-responsive Enhancer Module (PBREM) (AID 2282955). To be noted: HepG2 PBREM cis-reporter, Attagene multiplexed transcription; actives raise or lower the signal. Put shortly:
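Endogenous transcription factors in human liver HepG2 cells drive a PBREM cis-element reporter, whose transcript level after 24 h treatment is quantified by RT-PCR with capillary electrophoresis; activity fitted in both directions against DMSO.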

Test [20] can be described thus: ATG_GATA_CIS: Attagene CIS-FACTORIAL HepG2 Assay for human GATA Binding Protein (AID 2282944). Conditions: HepG2 GATA cis-element reporter, Attagene multiplex mRNA; actives raise or lower the signal. Put shortly:
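DMSO serves as negative control and baseline for bidirectional fitting of reporter mRNA changes. HepG2 cells bearing transiently transfected cis-promoter reporters were exposed 24 h; transcripts detected via RT-PCR and capillary electrophoresis.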

The source made the active and inactive calls. The calls were made as follows: active = hit-call score of the fitted dose curve at least 0.9, where 1 is the maximum; inactive = score below 0.9.

Sequence of Bile acid receptor (Homo sapiens) (Q96RI1 whole entry, looked up): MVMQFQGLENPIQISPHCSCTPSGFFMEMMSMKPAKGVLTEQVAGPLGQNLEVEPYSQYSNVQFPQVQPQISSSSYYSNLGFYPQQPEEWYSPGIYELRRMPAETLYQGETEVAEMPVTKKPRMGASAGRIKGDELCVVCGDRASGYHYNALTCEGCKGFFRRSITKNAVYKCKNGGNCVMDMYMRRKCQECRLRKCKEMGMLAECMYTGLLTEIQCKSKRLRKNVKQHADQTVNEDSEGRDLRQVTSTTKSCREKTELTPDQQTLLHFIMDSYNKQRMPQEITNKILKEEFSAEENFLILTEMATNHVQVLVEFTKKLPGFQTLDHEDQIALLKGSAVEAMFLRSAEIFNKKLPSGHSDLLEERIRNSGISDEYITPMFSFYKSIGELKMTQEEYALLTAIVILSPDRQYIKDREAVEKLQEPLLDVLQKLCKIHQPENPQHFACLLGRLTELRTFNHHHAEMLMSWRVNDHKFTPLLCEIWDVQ
Sequence of Heat shock factor protein 1 (Homo sapiens) (Q00613 whole entry, looked up): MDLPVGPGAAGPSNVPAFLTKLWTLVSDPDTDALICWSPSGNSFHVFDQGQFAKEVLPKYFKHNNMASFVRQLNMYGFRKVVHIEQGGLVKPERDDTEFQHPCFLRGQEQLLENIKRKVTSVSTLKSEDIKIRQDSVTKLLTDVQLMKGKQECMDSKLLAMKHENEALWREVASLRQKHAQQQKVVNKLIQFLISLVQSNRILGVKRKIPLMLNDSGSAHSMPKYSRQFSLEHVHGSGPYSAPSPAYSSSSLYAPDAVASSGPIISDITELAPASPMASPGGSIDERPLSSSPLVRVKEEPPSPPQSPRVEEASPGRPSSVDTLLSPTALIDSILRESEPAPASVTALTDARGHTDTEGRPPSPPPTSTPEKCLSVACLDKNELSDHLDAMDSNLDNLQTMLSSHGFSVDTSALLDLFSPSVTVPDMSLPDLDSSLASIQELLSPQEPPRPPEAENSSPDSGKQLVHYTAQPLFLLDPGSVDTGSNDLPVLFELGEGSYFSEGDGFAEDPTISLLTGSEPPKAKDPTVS
Sequence of Hepatocyte nuclear factor 6 (Homo sapiens) (Q9UBC0 whole entry, looked up): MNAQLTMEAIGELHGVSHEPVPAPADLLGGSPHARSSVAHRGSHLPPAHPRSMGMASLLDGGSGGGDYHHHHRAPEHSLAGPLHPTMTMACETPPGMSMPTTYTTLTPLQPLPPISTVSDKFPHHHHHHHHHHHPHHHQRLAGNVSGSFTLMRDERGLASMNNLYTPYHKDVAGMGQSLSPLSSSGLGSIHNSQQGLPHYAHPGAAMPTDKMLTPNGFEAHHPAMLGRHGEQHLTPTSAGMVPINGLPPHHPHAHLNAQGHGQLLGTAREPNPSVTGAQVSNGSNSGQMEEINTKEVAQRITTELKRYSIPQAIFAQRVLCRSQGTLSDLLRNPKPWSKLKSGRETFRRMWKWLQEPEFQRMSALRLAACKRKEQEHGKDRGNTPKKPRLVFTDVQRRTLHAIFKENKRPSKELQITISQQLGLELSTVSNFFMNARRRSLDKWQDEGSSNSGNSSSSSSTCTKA
Sequence of Hepatocyte nuclear factor 3-beta (Homo sapiens) (Q9Y261 whole entry, looked up): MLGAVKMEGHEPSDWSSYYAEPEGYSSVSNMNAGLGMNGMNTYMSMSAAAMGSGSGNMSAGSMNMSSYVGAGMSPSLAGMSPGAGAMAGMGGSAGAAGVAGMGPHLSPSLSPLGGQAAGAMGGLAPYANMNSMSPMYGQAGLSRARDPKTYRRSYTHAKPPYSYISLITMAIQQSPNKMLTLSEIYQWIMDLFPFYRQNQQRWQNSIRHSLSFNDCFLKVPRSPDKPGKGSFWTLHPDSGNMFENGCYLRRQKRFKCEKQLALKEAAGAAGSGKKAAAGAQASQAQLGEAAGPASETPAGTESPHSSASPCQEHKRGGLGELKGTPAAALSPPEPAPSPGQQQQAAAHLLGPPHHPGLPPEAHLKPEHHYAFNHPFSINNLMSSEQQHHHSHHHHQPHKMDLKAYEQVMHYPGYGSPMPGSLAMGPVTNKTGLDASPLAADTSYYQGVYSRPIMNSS
Sequence of Hypoxia-inducible factor 1-alpha (Homo sapiens) (Q16665 whole entry, looked up, the tested form may be a part): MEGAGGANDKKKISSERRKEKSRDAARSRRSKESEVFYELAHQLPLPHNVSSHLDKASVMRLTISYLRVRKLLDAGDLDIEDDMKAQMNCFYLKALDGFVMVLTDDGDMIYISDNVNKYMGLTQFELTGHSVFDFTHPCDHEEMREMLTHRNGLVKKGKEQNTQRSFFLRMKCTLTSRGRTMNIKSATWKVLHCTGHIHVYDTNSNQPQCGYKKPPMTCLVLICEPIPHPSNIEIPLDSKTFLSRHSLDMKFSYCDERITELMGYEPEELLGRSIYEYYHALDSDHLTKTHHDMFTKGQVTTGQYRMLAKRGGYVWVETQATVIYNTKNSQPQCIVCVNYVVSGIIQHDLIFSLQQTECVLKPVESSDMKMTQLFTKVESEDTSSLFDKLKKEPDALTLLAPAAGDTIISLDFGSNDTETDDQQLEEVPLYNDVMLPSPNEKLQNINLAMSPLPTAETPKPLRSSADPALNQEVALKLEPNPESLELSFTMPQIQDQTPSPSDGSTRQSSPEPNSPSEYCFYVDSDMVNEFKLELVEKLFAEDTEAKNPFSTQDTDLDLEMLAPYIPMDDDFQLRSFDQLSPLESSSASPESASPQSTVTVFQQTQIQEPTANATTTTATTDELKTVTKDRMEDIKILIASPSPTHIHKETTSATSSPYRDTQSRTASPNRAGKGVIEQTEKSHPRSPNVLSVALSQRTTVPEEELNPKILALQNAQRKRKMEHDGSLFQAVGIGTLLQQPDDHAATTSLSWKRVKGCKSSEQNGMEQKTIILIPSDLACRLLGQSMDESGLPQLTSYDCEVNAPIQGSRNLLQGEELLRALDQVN

For `FC(F)=C(F)OC(F)(F)C(F)(F)C(F)(F)F`, the outcome in test [1], in test [2], in test [3], in test [4], in test [5] and in [6] was inactive. Moreover, the compound was called inactive in test [7], in test [8], in [9], in test [10], in test [11] and in [12]. For the same compound, the compound was called inactive in [13], in test [14], in test [15], in [16], in test [17] and in test [18]. Further, the outcome in test [19] was inactive.

In the case of `Cc1ccc(OC(=O)CC(C)C)cc1`, the outcome in [1], in [2], in [3], in test [4], in test [5] and in test [6] was inactive. For the same compound, the outcome in [7], in [20], in test [9], in test [10], in test [11] and in test [12] was inactive. The outcome in test [13], in test [14], in [15], in test [16], in test [17] and in [18] was inactive. Also, in test [19], the result was inactive.

As for `CN(C)CCCN(C)C`, the result in test [1], in test [2], in test [3], in test [4], in [5] and in [6] was inactive. For the same compound, the compound was called inactive in test [7], in test [8], in [9], in test [11], in test [12] and in test [13]. Further, the result in test [14], in [15], in [16], in [18] and in test [19] was inactive.

As to `CC(C)c1ccc2c(c1)CC[C@H]1[C@](C)(CN)CCC[C@]21C`, the outcome in test [1], in test [2], in test [4], in [5], in test [6] and in test [7] was inactive. In addition, the outcome in [9], in test [10], in test [11], in [12], in test [13] and in test [14] was inactive. Moreover, the result in test [16] was inactive. Further, the AC50 – broadly, the concentration giving half of the maximal activity seen – was 5.35 µM (active) in [3], 5.79 µM (active) in test [20], 6.29 µM (active) in test [17] and 5.77 µM (active) in test [18].

Values taken from PubChem BioAssay (EPA / NIEHS).
